PrP 5UTR inh – suppresses PrP 5' UTR mRNA reporter expression | 340,000 compounds, 0.35% hits | inhibition, % (no concentration beside the values) | cell-based PrP 5' UTR mRNA reporter, plate reader; in the data active = inhibition above about 52%; note: 0 = median of the neutral control wells
PriA SSB inh – inhibitors of Klebsiella pneumoniae PriA binding to SSB C-terminal tail; AlphaScreen SSBct-PriA binding, biotinylated peptide; AID 1272365; inhibition, % at 33 µM; 430,000 compounds, 0.6% hits; in the data active = inhibition mostly above about 37%, no sharp cut-off; inactive = mostly below about 20%;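 note: plate controls were negative control peptide for no effect and reference peptide for full effect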
MazF activator – increases E. coli MazEF RNase cleavage of RNA. P0AE70. FAM/BHQ RNA-DNA oligo cleavage fluorescence, 5 h. activation, % at 20 µM. 350,000 compounds, 0.32% hits. AID 504720; in the data active = activation above about 50%
Target sequence (P0AE70 whole entry, looked up): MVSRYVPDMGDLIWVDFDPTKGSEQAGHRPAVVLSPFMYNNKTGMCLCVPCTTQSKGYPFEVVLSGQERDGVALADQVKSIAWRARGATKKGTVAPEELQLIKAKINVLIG
PfHsp40 rescue – rescue of PfHsp40-mediated yeast toxicity. AID 504582. 340,000 compounds, 0.68% hits. growth rescue, % at 12.5 µM. S. cerevisiae expressing PfHsp40, growth rescue, ATP luminescence; in the data active = growth rescue above about 28%, passing the limit was not always enough;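 note: yeast W303a lacking pdr1 and pdr3 grown in galactose medium; growth measured after three days at 30 °C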
PrPC surface inh – cell surface PrPC inhibition, primary TR-FRET screen; P04156; TR-FRET read-out; inhibition, % at 13.8 µM; 370,000 compounds, 0.43% hits; AID 720596; in the data active = inhibition above about 24%; note: 0% = median of the test wells and 100% = reference compound wells
Active calls of the source: *; / = not tested or not shown; + = active, no number; ! = a repeat was not active. Sampled rows, rich in hits. Any-hit rate of the full collection: about 1.8%.

SMILES | PrP 5UTR inh | PriA SSB inh | MazF activator | PfHsp40 rescue | PrPC surface inh
O=C(CCSc1ccccc1)N1CCN(c2ccccc2)CC1 | -50 | -9 | -17 | 0 | 4
O=C1c2ccccc2NC(c2ccc(-c3ccc(Br)cc3)o2)N1O (stereo not given) | -13 | -4 | -6 | 0 | 2
CCOC(=O)c1cnc(-n2[nH]c(C)cc2=O)[nH]c1=O | -11 | 93* | -5 | 10 | 4
O=C(NN=Cc1ccc([N+](=O)[O-])s1)c1ccncc1 | / | 5 | / | / | /
O=C(Oc1c(Cl)cc(Cl)c2cccnc12)c1cccs1 | 4 | -39 | 2 | 341* | -6
COCCCn1c(=O)/c(=C/c2ccccc2OC(F)F)s/c1=C(\C#N)C(=O)NCCOC | -7 | -7 | 72* | 6 | -4
CC(C)n1cnc2c(NCc3ccccc3)cc(Cc3ccc(F)cc3)cc21 | -11 | -4 | -6 | 115* | 4
CN(C(=O)c1ccc(NC(=O)Cc2ccc(NC(=O)C3CCN(C(=O)C4CCCC4)CC3)cc2)cc1)C1CC1 | -8 | -14 | -1 | 36* | -3
O=C(O)c1ccc2c(c1)C1C=CCC1C(c1cc3c(cc1Br)OCO3)N2 (stereo not given) | -21 | -8 | 5 | 65* | 1
COc1ccc(-n2c(-c3ccccc3)cc3c2CCCC3=O)cc1 | -57 | 37 | 14 | 134* | /
COC(=O)c1ccc(S(=O)(=O)NCCn2ccnc2-c2ncccn2)cc1 | / | 96* | / | / | /
O=C(O)c1cccc2c1C(=O)c1ccccc1-2 | -25 | 5 | 3 | 0 | -4
COc1ccccc1NC(=S)N/N=C1\CC(C)(C)Oc2ccc(O)cc21 | -31 | / | 49 | 0 | -11
COc1ccccc1NS(=O)(=O)c1cccc(NC(=O)Nc2cccc(Cl)c2)c1 | -3 | -3 | 77* | 2 | 6
Cc1cc(C(=O)Nc2nc(-c3cc4ccccc4o3)cs2)n(C)n1 | / | -3 | / | / | /
CN(C)N1C(N)=C(C#N)C(c2ccc(Cl)cc2)C2=C1CCCC2=O (stereo not given) | -29 | -5 | 8 | 0 | -5
COc1ccccc1CCNC(=O)[C@H]1CCCN(c2ccc(=O)n(C)n2)C1 | / | -11 | / | / | /
CCc1c(C2(O)CCCCC2)[nH]c2ccc(C(F)(F)F)cc12 | -28 | -19 | 5 | 351* | 2
Clc1c(Cl)c(Cl)c2n[nH]nc2c1Cl | -28 | 10 | 2 | 59* | -3
CCCN1CCCc2cc(CCNS(=O)(=O)c3ccc(OC)c(F)c3)ccc21 | / | 66* | / | / | /
COc1ccc2nc(NC3=NCCN3)sc2c1 | -85 | -9 | 1 | 126* | 6
COc1ccc(Nc2nc(NN)nc(Nc3ccc(OC)cc3)n2)cc1 | -7 | 100* | 16 | -1 | 10
N#Cc1c(Sc2ncc(C(F)(F)F)cc2Cl)nsc1CC=NOCc1ccccc1Br | / | -9 | / | / | /
COC(=O)[C@]12CCCCC=C1N(Cc1ccccc1)C(=O)[C@H](CC(=O)NCCc1ccccc1OC)C2 | / | / | / | / | 0
COc1cc(Cn2c3ccc(NC(=O)NCc4ccc(F)cc4)cc3c(=O)n2C)ccc1F | / | / | / | / | 13
SMILES | PrP 5UTR inh | PriA SSB inh | MazF activator | PfHsp40 rescue | PrPC surface inh
CN=c1scc(-c2ccc(OC)cc2)n1N=C(C)c1cccnc1 | / | 44* | / | / | /
O=C(Nc1ccc(N2CCCC2)c(Cl)c1)c1ccc([N+](=O)[O-])o1 | -43 | 45* | 4 | 4 | 20
COc1ccc(C(=O)COC(=O)C(CCSC)NC(=O)COc2ccccc2)cc1 (stereo not given) | 2 | 7 | -1 | 0 | 0
COc1cccc(/C=C2\SC(=S)N(CC3CCCO3)C2=O)c1 (stereo not given) | -13 | 36 | -6 | 1 | -2
CCOC(=O)c1c(NC(=O)C(C)Sc2nnc(C)c(=O)[nH]2)sc2c1CCCC2 (stereo not given) | -28 | -16 | 7 | -1 | -4
Cc1cc([N+](=O)[O-])nn1Cc1ccc(C(=O)NN=Cc2ccc(O)cc2O)cc1 | / | 3 | / | / | /
O=S(=O)(NCCn1ccnc1-c1ncccn1)c1ccc(Cl)s1 | / | 44* | / | / | /
c1ccc(-c2nc([P+](c3ccccc3)(c3ccccc3)c3ccccc3)c(N3CCCCCC3)o2)cc1 | / | 37* | / | / | /
Cc1csc(NC(=O)CSc2nncs2)n1 | -25 | -10 | -1 | 0 | 24
CCOC(=O)CSc1nc(C)c2ccccc2n1 | -35 | -16 | -2 | 0 | 20
CN1CCN(C(=O)C2=C[C@@H](C3CC3)C[C@@H](OCc3ccc(CO)cc3)O2)CC1 | -22 | -3 | 7 | -2 | 5
CCCS(=O)(=O)c1c(S(=O)(=O)CCC)c2c(C)cccn2c1C(=O)NN=Cc1cc(O)cc(O)c1 | / | 0 | / | / | /
CC(=NOC(=O)c1ccc(Cl)cc1)c1nccs1 | / | -13 | / | / | 6
Cc1nc2ncccn2c1-c1csc(Nc2ccc(O)cc2)n1 | -5 | 13 | 8 | 0 | -16
Cc1csc(NC(=O)Cn2cnnn2)n1 | -2 | -9 | -2 | 0 | 6
Nc1c(C(=O)Nc2ccccc2F)sc2nc(Cc3ccccc3)cc(C(F)(F)F)c12 | / | -4 | + | -1 | -2
COc1ccc2oc(C(=O)OC(C)C(=O)N3C(C)CCCC3C)c(C)c2c1 (stereo not given) | -27 | -10 | 1 | 1 | -6
CC1Oc2cc3c(-c4c(O)cc(O)c5c(O)c6c(cc45)OC(C)C(C)C6=O)c(O)cc(O)c3c(O)c2C(=O)C1C (stereo not given) | 39 | 3 | 4 | 77* | /
CC(=NNC(=O)c1cccc(C)c1)c1ccc(N2CCOCC2)cc1 | / | 0 | / | / | /
O=[N+]([O-])c1ccc(Cl)c2ncccc12 | / | 53 | / | / | /
C=CCOc1ccc(/C=N/NC(=O)CC(=O)NC2CCCCC2)cc1 | -17 | / | 514* | -1 | 5
CCCN1CCCc2cc(CCNC(=O)c3cccc(OC)c3)ccc21 | / | 61* | / | / | /
CC(=O)C[C@@H]1OC2CCCCC2N1S(=O)(=O)c1ccc(C)cc1 (stereo not given in full) | / | / | / | / | -6
O=C(NCCc1cnc[nH]1)c1cccs1 | -4 | -14 | 2 | -2 | 6
CC[n+]1c(/C=C2\Sc3ccccc3N2C)ccc2cccc(C)c21 | 10 | / | 106* | -1 | -21
SMILES | PrP 5UTR inh | PriA SSB inh | MazF activator | PfHsp40 rescue | PrPC surface inh
COc1cccc(-c2sc3ccc(OC)cc3c2-c2ccc(O)cc2)c1 | -3 | 7 | -3 | 103* | 6
COc1cc(C2C3C(C)N(C)C(=O)N(C)C3N(C)C(=O)N2C)ccc1O (stereo not given) | -15 | -7 | 3 | 52* | -6
Cc1ccc(-c2nc(C#N)c(N3CCCCCC3)o2)cc1 | / | 99* | / | / | /
COC(=O)c1c(NC(=O)/C=C/c2ccco2)sc2c1CCC2 | -11 | -4 | 57* | 0 | 0
COC(=O)c1cccc(-n2sc3ccccc3c2=O)c1 | -24 | 12 | -9 | 119* | 0
N#Cc1nc(Cc2cccc3ccccc23)oc1NCc1ccc(F)cc1 | -11 | 45* | 0 | 2 | 1
